Compound activity deposited in PubChem BioAssay by National Center for Advancing Translational Sciences (NCATS).
RORgamma inh: ROR gamma (mouse) transcription inhibition. actives 5.4% (n = 310,000). Drosophila S2 Gal4-RORgamma UAS-luciferase reporter, 20 h. P51450. Potency, µM (doses to about 53.6 µM), for the others: at the top dose activity change, negative = inhibition, usual class: inhibitors; further: on the % scale 0 is the no-effect control and ±100 the full control effect; nearly all actives have a fitted effect of over 60% in size
Target sequence (P51450 whole entry, looked up, the tested form may be a part): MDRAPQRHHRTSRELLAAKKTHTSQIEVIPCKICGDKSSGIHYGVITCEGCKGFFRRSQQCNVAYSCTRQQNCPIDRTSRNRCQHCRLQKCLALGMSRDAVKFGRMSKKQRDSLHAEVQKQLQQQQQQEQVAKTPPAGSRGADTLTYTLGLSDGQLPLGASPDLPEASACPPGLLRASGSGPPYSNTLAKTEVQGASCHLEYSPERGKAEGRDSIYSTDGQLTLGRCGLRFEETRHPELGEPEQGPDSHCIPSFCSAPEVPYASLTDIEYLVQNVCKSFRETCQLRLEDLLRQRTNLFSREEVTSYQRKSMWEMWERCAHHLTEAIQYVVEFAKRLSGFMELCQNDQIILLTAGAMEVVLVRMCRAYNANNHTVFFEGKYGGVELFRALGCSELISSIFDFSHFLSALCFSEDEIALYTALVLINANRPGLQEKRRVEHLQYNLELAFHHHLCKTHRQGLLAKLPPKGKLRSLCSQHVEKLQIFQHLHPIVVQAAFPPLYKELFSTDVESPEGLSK
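Luminescence from a UAS-regulated Photinus luciferase reporter in stably transfected Drosophila Schneider cells is measured; decreased signal marks ROR gamma inhibition. Fusion expression is induced by 700 uM copper sulfate for 20 hr.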
S2 tox: cell viability loss in ATXN counter-screen. AID 651635. Potency, µM (titrated, usually from 56.7 µM), most hits filed as cytotoxic. actives 0.49% (n = 400,000). S2 cells (HEK-293 line with an ATXN2-luciferase reporter) viability, CellTiter-Fluor protease fluorescence, 24 h; further: nearly all actives have a fitted effect of over 40% in size
TGFb inhibitor: TGF-b pathway inhibition | HepG2 CAGA-GFP TGF-b/SMAD3 reporter, GFP fluorescence, 18 h; TGF-beta stimulated, 500 pg/mL final | Potency, µM (series often up to 46.1 µM), for the others: at the highest dose activity, negative = inhibition, usual class: inhibitors | actives 1.2% (n = 410,000); further: on the % scale 0 is the no-effect control and ±100 the full control effect; nearly all actives have a fitted effect of over 65% in size
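First, reporter cells (HEPG2 CAGA-GFP) rested 2 h at 37 degrees C. Next, compounds were pinned in and TGF-beta added to 500 pg/mL final. After 18 h, GFP was imaged per cell and summed per well.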
VP16 counter: inhibits Gal4-VP16 luciferase reporter, ROR gamma counter-screen; Drosophila S2 Gal4-VP16 UAS-luciferase, luminescence, 20 h; Potency, µM (titrated, usually from 53.6 µM), for the others: at the highest dose activity, negative = inhibition, usual class: inhibitors; actives 3.5% (n = 310,000); AID 2546;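 further: Gal4-VP16 expression switched on by copper sulfate through the metallothionein promoter; on the % scale 0 is the no-effect control and ±100 the full control effect; nearly all actives have a fitted effect of over 50% in size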
ATXN2 expr inh: inhibitors of ATXN2 expression; HEK-293 ATXN2-luciferase reporter, luminescence, 24 h; Potency, µM (series often up to 57 µM), inactives show top-dose activity change, negative = inhibition, most hits filed as inhibitors; actives 0.72% (n = 360,000); AID 1745845; further: on the % scale 0 is the no-effect control and ±100 the full control effect; nearly all actives have a fitted effect of over 55% in size
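qHTS (up to 57 uM final) was run with 24 h compound exposure of reporter cells at 37 °C. Each well was multiplexed: SteadyGlo luminescence measured ATXN2-luciferase expression after a fluorogenic Gly-Phe-AFC viability readout (25 uM final).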
HepG2 viability: kills HepG2 cells in TGF-b inhibitor counter-screen; actives 0.76% (n = 410,000); Potency, µM (titrated, usually from 46.1 µM), without a hit: at the top dose activity change, negative = cytotoxicity, hits mostly cytotoxic; HepG2 CAGA-GFP viability, ATP luminescence, 18 h
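CellTiter-Glo luminescence gave cytotoxicity after 18 hours at 37 degrees C. The cells were HepG2 CAGA-GFP in 1% FBS DMEM, stimulated with 500 pg/mL TGF-beta after compound addition. %Activity was normalised to no-cell wells (complete cell-killing) and DMSO (no toxicity), and curves were fitted and classified.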
Numbers without * were called inactive; i = inactive; ? = inconclusive; nt = not tested or not shown; [ ] = another dose, or the depositor's remark. This is a sample that favours compounds with a hit; in the whole collection about 6.1% have one here. The call rests on the fitted dose curve; in most records, active means well fitted curve in the direction sought with a large enough effect; inconclusive means small, poorly fitted or top-dose-only effect, or another doubt; inactive means no such curve, though single readings can be large; an effect the other way counts as inactive or inconclusive. Potency means the concentration at half of the fitted maximal effect.

SMILES	RORgamma inh	S2 tox	TGFb inhibitor	VP16 counter	ATXN2 expr inh	HepG2 viability
CCCCN(CC)CCNC(=O)c1cc2c(=O)n(C)c3ccccc3c2s1	-33%	i	?	-12%	-32%	13µM*
O=C(Cn1cnc2c(nc3n2CCCCC3)c1=O)Nc1ccc(F)c(Cl)c1	nt	i	-1%	nt	1%	-1%
CCOC(=O)c1c(C)[nH]c(C)c1S(=O)(=O)NCC(=O)Nc1ccc(C)cc1C	nt	i	?	nt	3%	-25%
COc1cc(C2c3c(-c4ccccc4O)n[nH]c3C(=O)N2CCO)ccc1OCc1ccccc1 (stereo not given)	nt	nt	-25%	nt	nt	-18%
CCCS/C(N)=N/N=C/c1cc(C)ccc1O	0.89µM*	i	?	2µM*	95%	-26%
COc1cccc(OC)c1CN1CCC2(CCC(CNC(=O)c3ccn(C)n3)O2)CC1 (stereo not given)	nt	i	nt	nt	nt	nt
COc1cccc(NC(=S)NCc2cccs2)c1	10µM*	i	-12%	?	33%	-2%
O=c1[nH]c(SCc2ccc(F)cc2)nc2c1CCCC2	nt	i	-12%	nt	-2%	-22%
Cc1ccc(-c2nc(N/N=C/c3cccc([N+](=O)[O-])c3)c3ccccc3n2)cc1	6%	nt	-2%	5%	?	-19%
Cc1ccc(NC(=O)c2nc(S(=O)(=O)Cc3ccccc3)ncc2Cl)cc1	?	?	?	2.2µM*	?	22µM*
COc1ccc(C(O)P(=O)(OCc2ccccc2)c2ccc(N(C)C)cc2)cc1 (stereo not given)	2%	i	-4%	-3%	nt	7%
Cc1nn(CC#N)c(=O)n1-c1ccccc1F	10µM*	i	0%	4%	1%	1%
Fc1cccc(-c2nc(-c3ccncc3)no2)c1	nt	?	?	nt	23%	-2%
O=[N+]([O-])c1ccc(/C=N/n2c(-c3ccccc3)n[nH]c2=S)cc1	1.3µM*	i	-24%	10µM*	-12%	0%
Cc1c(Br)c(-c2n[nH]c(=S)n2Cc2ccco2)nn1C	22µM*	?	-4%	-3%	2%	14%
Cc1nn2c(=O)cc(COC(=O)c3cccc(NC(=O)COc4ccccc4C)c3)nc2s1	nt	nt	18%	nt	nt	4%
Cc1ccc(NC(=O)CSc2nc(=O)n(Cc3cccnc3)c3c2CCC3)cc1F	nt	i	-9%	nt	-17%	-10%
O=C1c2ccc([N+](=O)[O-])cc2C(=O)N1Cc1cccnc1	1.3µM*	i	2%	-27%	-3%	2%
Cc1cnc(CNC(=O)c2c3n(c(C)cc2=O)-c2ccccc2SC(c2ccsc2)C3)cn1 (stereo not given)	nt	i	nt	nt	nt	nt
Cc1ccc(-c2csc(NC(=O)CSC3=NCCS3)n2)cc1	-40%	nt	?	13µM*	nt	-24%
Cc1cc(C)c(NC(=S)N(C)C)cc1C	7.9µM*	i	4%	-28%	nt	21%
COc1cccc(Cn2c(=O)cc(C)c3c(C)nn(C)c32)c1	nt	i	1%	nt	-23%	-17%
O=C(c1ccc(Cl)cc1)N1CCN(c2ccnc3cc(Cl)ccc23)CC1	?	i	?	25µM*	?	2%
CN1CCc2c(sc3c2C(=O)NC(c2ccco2)N3)C1 (stereo not given)	-22%	i	-2%	-11%	15%	1%
COc1ccc(-n2nc(C(=O)Nc3ccc(C)cn3)c3c4ccccc4n(C)c3c2=O)cc1Cl	nt	i	-7%	nt	4%	9%
SMILES	RORgamma inh	S2 tox	TGFb inhibitor	VP16 counter	ATXN2 expr inh	HepG2 viability
O=C(Nc1ncn[nH]1)c1cccc(F)c1	nt	i	-25%	nt	2%	-5%
Cc1ccc(S(=O)(=O)N2CCCC(C(=O)NCc3ccccn3)C2)cc1 (stereo not given)	69%	i	1%	5%	-31%	-14%
Cc1cccc(NC(=O)CSc2nnc(C)n2Cc2ccccc2)c1	8%	i	?	21%	-8%	-13%
COc1ccc(-c2cn3c(n2)sc2cc(C(=O)NCCc4ccccc4)ccc23)cc1	nt	nt	-17%	nt	nt	-13%
COc1ccc(N2CCN(CC(=O)c3ccccc3)CC2)cc1	2%	?	0%	3%	-5%	-2%
O=C(NC(=S)Nc1ccc2c(c1)OCCO2)c1cccc(Br)c1	5µM*	?	?	?	75%	-24%
CNC(=O)c1cc(Oc2ccc(NC(=O)Nc3ccc(Cl)c(C(F)(F)F)c3)c(F)c2)ccn1	nt	nt	nt	nt	19µM*	nt
COc1ccc(S(=O)(=O)CCC(=O)NCCc2ccc(Cl)cc2)cc1	9%	i	?	0%	-9%	13µM*
COC(=O)C(CCSC)NC(=O)Cn1ncc2c([nH]c3ccccc32)c1=O (stereo not given)	nt	?	1%	nt	15%	0%
CCN(CC)C(=O)C1=C(C)N(Cc2ccc(C(C)(C)C)cc2)C(=O)C(CC(=O)NCCCCc2ccccc2)C1 (stereo not given)	nt	nt	14µM*	nt	?	-58%
COc1ccc(OCCn2c(CCNC(=O)C3CCCCC3)nc3ccccc32)cc1	nt	nt	-2%	nt	nt	-21%
Cc1cccc(NC(=S)N(C)C2CCCCC2)c1	11µM*	i	-6%	18µM*	3%	0%
O=C(Nc1nnc(C2CC2)s1)C1Cc2ccccc2CN1S(=O)(=O)c1cccs1 (stereo not given)	1.4µM*	i	?	?	30%	-26%
N#CN=c1snc(-c2ccccc2)n1-c1ccc(Cl)cc1	nt	nt	0%	nt	nt	-3%
C=C(C)COc1ccc(-c2[nH]ncc2-c2ccccc2)c(O)c1	?	i	11µM*	?	-21%	-98%
COc1cc2[nH]c(=S)n(CC3CCCO3)c(=O)c2cc1OC (stereo not given)	?	i	3%	?	7%	-1%
COc1cc2c(oc(=O)c3cc(C)cc(OC)c32)c2c(C3OC(C)C(O)C(C)(O)C3O)ccc(O)c12 (stereo not given)	nt	?	7.1µM*	nt	0%	2%
O=S1(=O)N=C(N/N=C/c2ccco2)c2ccccc21	7.9µM*	i	3%	?	-1%	1%
CCOc1ccc(NC(=O)c2cccc(N3CCCS3(=O)=O)c2)cc1	nt	i	1%	nt	5%	1%
Cc1ccc(NC(=O)C(c2ccccc2)N(C)C)cc1Cl (stereo not given)	18µM*	i	-11%	?	-4%[11.3 µM]	-15%
O=c1oc2ccccc2cc1-c1cn2ccccc2n1	1µM*	i	9%	2.2µM*	?	-43%
